Measured values as given in PubChem BioAssay (Tox21).
Results filed as inconclusive are left out. The source made the active and inactive calls. Unless noted, the call rests on the fitted dose curve; in most records, active means well fitted curve in the direction sought with a large enough effect in the repeat runs; inconclusive means weak or mixed curves; inactive means no such curve, though single readings can be large; an effect the other way counts as inactive or inconclusive.

Assays:
[1] = qHTS assay for small molecule agonists of the p53 signaling pathway (AID 651631; calls by dose curve; further: nearly all actives have a fitted effect of over 15% in size; further: potency means the concentration at half of the fitted maximal effect)
How it was run: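 Readout was fluorescence from the LiveBLAzer FRET substrate, applied for 2 h at room temperature after 16 h compound exposure at 37 °C. Cells were the p53RE-bla HCT-116 line, with beta-lactamase driven by p53 response elements.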

[2] = qHTS assay for small molecules that induce genotoxicity in human embryonic kidney cells expressing luciferase-tagged ATAD5 (AID 651632); further: nearly all actives have a fitted effect of over 15% in size
How it was run: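 Cells were seeded at 2,000 per well, dosed with compound, and incubated 16 hr at 37C in 5% CO2. Luciferase activity was then quantified after a 30 min room-temperature incubation with Amplite.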

[3] = qHTS assay for small molecule agonists of the p53 signaling pathway - cell viability (AID 651633; calls by dose curve; further: series mostly up to about 83 µM; nearly all actives have a fitted effect of over 30% in size)
How it was run: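 Viability counter-read: CellTiter-Glo luminescence (30 min, room temperature) in the same p53RE-bla plates. These plates had been exposed to compounds for 16 h at 37 C.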

[4] = qHTS assay for small molecule disruptors of the mitochondrial membrane potential - cell viability (AID 720634; calls by dose curve;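 further: human HepG2 liver cancer cells; series mostly up to about 83 µM; nearly all actives have a fitted effect of over 20% in size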)
How it was run: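 Cytotoxicity was measured by ATP quantitation in HepG2 wells that had first been treated with compound for 1 hr and stained with m-MPI dye; CellTiter-Glo incubation was 30 min at room temperature.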

[5] = qHTS assay for small molecule disruptors of the mitochondrial membrane potential (AID 720635); further: potency means the concentration at half of the fitted maximal effect
How it was run: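 Mitochondrial membrane potential tracked with Mito-MPS dye, red aggregates (ex 540/em 590 nm) against green monomers (ex 490/em 535 nm). Compound treatment 1 hr at 37C, dye 30 min in HepG2.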

[6] = qHTS assay to test for compound auto fluorescence at 590 nm (red) in HepG2 cells (AID 720674)
How it was run: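 Red autofluorescence (Ex/Em 540/590 nm, Rose Bengal sodium equivalents) was measured in HepG2 cells, 2,000 per well in MEM plus 10% FBS, plated overnight at 37 C. Readings were taken 1 hr after adding 23 nL compound or DMSO, at 37 C and 5% CO2.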

[7] = qHTS assay to test for compound auto fluorescence at 535 nm (green) in HepG2 cells (AID 720675)
[8] = qHTS assay to test for compound auto fluorescence at 460 nm (blue) in HEK293 cells (AID 720678)
How it was run: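 HEK293 cells (2,000 per well, medium with 10% dialyzed FBS) attached for 4-5 hr at 37C, then received compound and stood overnight at 37C, 5% CO2. Blue fluorescence was read at Ex/Em 405/460 nm and expressed relative to triamterene.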

[9] = qHTS assay for small molecules that induce genotoxicity in human embryonic kidney cells expressing luciferase-tagged ATAD5 - cell viability (AID 651634; calls by dose curve; further: nearly all actives have a fitted effect of over 25% in size)
How it was run: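 Cells (HEK293T, luciferase-tagged ATAD5) are seeded at 2,000 per well, dosed with compound or DMSO vehicle, and incubated 15.5 hr at 37C and 5% CO2. CellTiter-Fluor is added for 30 min before fluorescence is measured.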

[10] = qHTS assay to test for compound auto fluorescence at 590 nm (red) in HEK293 cells (AID 720679)
How it was run: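 HEK293 cells (2,000/well, medium with 10% dialyzed FBS) attached for 4-5 hr at 37C, received 23 nL compound and were incubated overnight at 37C, 5% CO2. Red fluorescence was then read at 540/590nm Ex/Em, referenced to Rose Bengal sodium.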
On the % scale 0 is the no-effect control and ±100 the full control effect.

CCCCS(=O)(=O)N[C@@H](Cc1ccc(OCCCCC2CCNCC2)cc1)C(=O)O
inactive: Potency [1] | Potency [2] | Potency [3] | outcome [4] | Potency [5] | outcome [6] | outcome [7] | outcome [8]

O=[N+]([O-])c1ccc(/C=N\O)o1
inactive: Potency [1] | Potency [2] | Potency [3] | Potency [9] | outcome [4] | outcome [6] | outcome [8] | outcome [10]

CC(=O)N[C@H]1[C@H]([C@H](O)[C@H](O)CO)OC(C(=O)O)=C[C@@H]1N=C(N)N
inactive: Potency [1] | Potency [2] | Potency [3] | Potency [9] | outcome [4] | outcome [6] | outcome [7] | outcome [8] | outcome [10]

CCC(C)(CN(C)C)OC(=O)c1ccccc1 (centres undefined)
inactive: Potency [1] | Potency [3] | Potency [9] | outcome [4] | Potency [5] | fluorescence, relative to Rose Bengal [6] -0.657% [at 18.6 µM] | fluorescence, % of fluorescein control [7] -0.164% [at 18.6 µM] | fluorescence, % of triamterene [8] 0.148% [at 18.6 µM] | fluorescence, % of fluorescent control [10] 0.273% [at 18.6 µM]

c1coc(CNc2ncnc3nc[nH]c23)c1
inactive: Potency [1] | Potency [2] | Potency [3] | Potency [9] | outcome [4] | outcome [6] | outcome [7] | outcome [10]

CO[Si](C)(OC)c1ccccc1
inactive: Potency [1] | Potency [2] | Potency [3] | Potency [9] | outcome [6] | outcome [7] | outcome [8] | outcome [10]

COC(=O)Nc1ccc(Cl)c(Cl)c1
inactive: Potency [1] | Potency [2] | Potency [3] | Potency [9] | outcome [6] | outcome [7] | outcome [10]
active: Potency [5] 60.8 µM

CCCCOCCOC(=O)COc1cc(Cl)c(Cl)cc1Cl
inactive: Potency [1] | Potency [2] | Potency [3] | Potency [9] | outcome [4] | outcome [6] | outcome [7] | outcome [8] | outcome [10]

Cc1ncc(COP(=O)(O)O)c(C=O)c1O
inactive: Potency [2] | Potency [3] | Potency [9] | outcome [4] | Potency [5] | outcome [6] | outcome [7]

C=CCCCCCCCCC(=O)OCC
inactive: Potency [1] | Potency [2] | Potency [3] | Potency [9] | outcome [4] | outcome [6] | outcome [7] | outcome [8] | outcome [10]

CC1=CC(=O)[C@H]2C[C@@H]1C2(C)C
inactive: Potency [1] | Potency [2] | Potency [3] | Potency [9] | outcome [4] | outcome [6] | outcome [8] | outcome [10]

CC(C)CC(C)(N)C#N (centres undefined)
inactive: Potency [1] | Potency [2] | Potency [3] | Potency [9] | outcome [4] | outcome [6] | outcome [7] | outcome [8] | outcome [10]

C=COC(=O)C(C)(CC)CCC(C)C (centres undefined)
inactive: Potency [1] | Potency [2] | Potency [3] | Potency [9] | outcome [4] | outcome [6] | outcome [8] | outcome [10]

O=C1NC(=O)C2CC=CCC12 (centres undefined)
inactive: Potency [1] | Potency [3] | Potency [9] | outcome [4] | outcome [6] | outcome [7] | outcome [10]

CCCCCCCCN1CCCC1=O
inactive: Potency [1] | Potency [2] | Potency [3] | Potency [9] | outcome [4] | outcome [6] | outcome [8] | outcome [10]

CC(=O)C1CCCCC1=O (centres undefined)
inactive: Potency [1] | Potency [2] | Potency [3] | Potency [9] | outcome [4] | outcome [6] | outcome [7] | outcome [10]

CN1CCN(c2cc3c(nn2)Oc2ccccc2N3C)CC1
inactive: Potency [1] | Potency [3] | Potency [9] | outcome [4] | Potency [5] | outcome [6] | outcome [7] | outcome [8] | outcome [10]

CCC(=O)OCc1ccccc1
inactive: Potency [1] | Potency [2] | Potency [3] | Potency [9] | outcome [4] | outcome [6] | outcome [7] | outcome [10]

CCCCN1C=CN(C)C1
inactive: Potency [1] | Potency [2] | Potency [3] | Potency [9] | outcome [4] | fluorescence, relative to Rose Bengal [6] -0.0028% [at 18.6 µM] | fluorescence, % of fluorescein control [7] -0.0563% [at 18.6 µM] | fluorescence, % of triamterene [8] 0.173% [at 18.6 µM] | fluorescence, % of fluorescent control [10] -0.0345% [at 18.6 µM]

CCC(C)(CCCC(C)C)OC(C)=O (centres undefined)
inactive: Potency [2] | Potency [3] | Potency [9] | outcome [4] | Potency [5] | outcome [6] | outcome [7] | outcome [8]

Nc1ccn([C@@H]2O[C@H](CO)[C@@H](O)C2(F)F)c(=O)n1
active: Potency [1] 0.106 µM
inactive: Potency [2] | Potency [9] | outcome [4] | outcome [6] | outcome [7] | outcome [10]

C=C[Si](OC(C)=O)(OC(C)=O)OC(C)=O
inactive: Potency [1] | Potency [2] | Potency [3] | Potency [9] | outcome [4] | outcome [6] | outcome [8] | outcome [10]

OCCCCCO
inactive: Potency [1] | Potency [2] | Potency [3] | Potency [9] | outcome [6] | outcome [7] | outcome [8] | outcome [10]

CC(C)CCCO
inactive: Potency [1] | Potency [2] | Potency [3] | Potency [9] | outcome [4] | outcome [6] | outcome [7] | outcome [10]

CC(C)COC(=O)c1ccc(N)cc1
inactive: Potency [1] | Potency [3] | Potency [9] | outcome [4] | outcome [6] | outcome [7] | outcome [8] | outcome [10]

CC(C)C[C@@H](N)C(=O)O
inactive: Potency [1] | Potency [2] | Potency [3] | Potency [9] | outcome [6] | outcome [7] | outcome [8] | outcome [10]

C=CC(=O)OCCCl
inactive: Potency [1] | Potency [3] | outcome [4] | Potency [5] | outcome [6] | outcome [7] | outcome [10]
